# Assay results taken from PubChem BioAssay.
# For some of these results: Results with a measured potency or affinity are listed apart. Active and inactive are the calls of the source.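 Rule for the calls, unless noted: active = primary screen hit whose calcium fluorescence ratio, in both repeats, exceeds the weak agonist control mean by 3 SD; inactive = the rest.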
# Tests used:
# [1] = test system: TRPC4 beta (transient receptor potential cation channel C4), mouse; assay: TRPC4 cation channel opening, retest – cell-based, Fluo4 calcium, HEK293 TRPC4beta/mu-opioid, duplicates, 10 µM, confirmation (AID 2426;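 active = fluorescence ratio normalized to control raised more than 50% in primary screen plus both repeat runs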); details: Fluo4 calcium fluorescence, at 10 µM; active compounds read high
# [2] = test system: transient receptor potential cation channel C4 beta (TRPC4), mouse; assay: TRPC4 cation channel opening, second retest – cell-based, second round, Fluo4, HEK293 TRPC4beta/mu-opioid, 1 µM, confirmation (AID 2461;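 active = primary screen active and over 50% activation in each of two duplicate runs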); details: Fluo4 calcium fluorescence, at 1 µM; active compounds read high
# [3] = test system: TRPC4 (transient receptor potential cation channel C4 beta), mouse; assay: potentiation of DAMGO EC20 TRPC4 response – cell-based, second round, Fluo-4, HEK293 TRPC4beta/mu-opioid, 1 µM, confirmation (AID 2554;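 active = primary screen hit whose fluorescence ratio, in both repeats, exceeds the weak agonist control mean by 3 SD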); details: DAMGO EC20, Fluo-4 calcium flux, at 1 µM; active compounds read high
# [4] = test system: TRPC4 beta (transient receptor potential cation channel C4), mouse; assay: potentiation of DAMGO EC20 TRPC4 response – cell-based, Fluo-4, HEK293 TRPC4beta/mu-opioid, confirmation (AID 2555); details: DAMGO EC20, Fluo-4 calcium flux, at 10 µM; active compounds read high
# [5] = target: Short transient receptor potential channel 4 (Mus musculus) (UniProt Q9QUQ5); assay: blockers of DAMGO-evoked TRPC4 calcium flux – cell-based, Fluo4, HEK293 TRPC4beta/mu-opioid, confirmation (AID 2636;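 active = calcium signal cut by more than 3 SD below the full-agonist control yet still positive, in both repeats and the earlier primary screen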); details: at 10 µM; active compounds read high
# Chain of Short transient receptor potential channel 4 (Mus musculus) (Q9QUQ5 whole entry, looked up): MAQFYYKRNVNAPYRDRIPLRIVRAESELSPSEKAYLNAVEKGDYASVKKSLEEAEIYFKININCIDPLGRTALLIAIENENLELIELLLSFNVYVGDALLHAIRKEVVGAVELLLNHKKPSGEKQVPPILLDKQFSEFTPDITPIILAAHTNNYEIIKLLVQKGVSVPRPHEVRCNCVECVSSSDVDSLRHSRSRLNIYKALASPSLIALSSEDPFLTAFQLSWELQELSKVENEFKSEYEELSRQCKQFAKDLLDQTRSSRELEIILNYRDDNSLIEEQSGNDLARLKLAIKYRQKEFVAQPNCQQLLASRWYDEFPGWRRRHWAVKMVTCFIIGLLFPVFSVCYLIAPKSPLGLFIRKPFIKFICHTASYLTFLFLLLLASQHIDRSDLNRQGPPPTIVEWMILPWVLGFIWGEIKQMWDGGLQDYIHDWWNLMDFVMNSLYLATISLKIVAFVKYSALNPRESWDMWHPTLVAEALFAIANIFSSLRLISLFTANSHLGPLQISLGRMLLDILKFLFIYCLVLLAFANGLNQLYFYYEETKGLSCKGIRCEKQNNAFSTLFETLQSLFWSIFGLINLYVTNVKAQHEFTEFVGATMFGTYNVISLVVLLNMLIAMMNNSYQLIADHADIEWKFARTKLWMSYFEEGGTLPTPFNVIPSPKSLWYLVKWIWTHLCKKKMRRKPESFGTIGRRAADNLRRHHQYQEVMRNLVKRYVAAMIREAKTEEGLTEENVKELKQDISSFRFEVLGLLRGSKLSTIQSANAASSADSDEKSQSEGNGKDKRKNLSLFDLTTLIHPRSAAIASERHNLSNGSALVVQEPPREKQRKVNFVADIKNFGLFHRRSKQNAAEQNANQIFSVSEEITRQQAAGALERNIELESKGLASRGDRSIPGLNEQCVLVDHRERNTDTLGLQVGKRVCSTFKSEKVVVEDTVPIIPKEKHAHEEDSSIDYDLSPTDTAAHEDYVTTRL
# [6] = target: Short transient receptor potential channel 4 (Mus musculus) (UniProt Q9QUQ5); assay: blockers of DAMGO-evoked TRPC4 calcium flux – cell-based, second round, Fluo4, HEK293 TRPC4beta/mu-opioid, 1 µM, confirmation (AID 2637;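 active = calcium signal ratio cut to more than 3 SD under the fully stimulated control mean yet still positive, in both repeats and the primary screen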); details: at 1 µM; active compounds read high
# [7] = target: Short transient receptor potential channel 4 (Mus musculus) (UniProt Q9QUQ5); assay: calcium entry via TRPC4 opening agents – cell-based, HEK293 TRPC4/mu-opioid, Fluo-4 calcium, dose response (AID 434937;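 active = primary screen activator hit with a dose response curve and TRPC4 channel activation at any tested dose; inactive = no activation, no dose response, or not a primary hit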)
# [8] = target: Short transient receptor potential channel 4 (Mus musculus) (UniProt Q9QUQ5); assay: potentiation of DAMGO-evoked TRPC4 calcium signal – cell-based, HEK293 TRPC4/mu-opioid, Fluo-4 calcium, EC20 DAMGO, dose response (AID 434941;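 active = earlier screen potentiator hit that boosts the TRPC4 ion channel at some dose, with a dose response; inactive = no potentiation, no dose response, or not a prior hit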;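 note: calcium entry triggered by an EC20 dose of DAMGO at the co-expressed mu-opioid receptor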)
# [9] = target: Short transient receptor potential channel 4 (Mus musculus) (UniProt Q9QUQ5); assay: block of DAMGO-driven TRPC4 calcium entry – cell-based, HEK293 TRPC4/mu-opioid, Fluo-4 calcium, dose response (AID 434942;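 active = primary screen inhibitor hit that blocks the TRPC4 channel at some tested dose, yielding a dose curve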)
# [10] = target: Short transient receptor potential channel 6 (Mus musculus) (UniProt Q61143); assay: TRPC6 blockade by TRPC4 inhibitor hits – cell-based, HEK293, membrane potential dye, duplicate, selectivity assay for TRPC4 inhibitor project, confirmation (AID 434948;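 active = active in primary screen and both duplicates, each dropping signal beyond three positive-control SD with fluorescence still positive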); details: HEK293 TRPC6, membrane potential dye fluorescence, at 10 µM, stimulated with maximal-effect acetylcholine; active compounds read high
# Chain of Short transient receptor potential channel 6 (Mus musculus) (Q61143 whole entry, looked up): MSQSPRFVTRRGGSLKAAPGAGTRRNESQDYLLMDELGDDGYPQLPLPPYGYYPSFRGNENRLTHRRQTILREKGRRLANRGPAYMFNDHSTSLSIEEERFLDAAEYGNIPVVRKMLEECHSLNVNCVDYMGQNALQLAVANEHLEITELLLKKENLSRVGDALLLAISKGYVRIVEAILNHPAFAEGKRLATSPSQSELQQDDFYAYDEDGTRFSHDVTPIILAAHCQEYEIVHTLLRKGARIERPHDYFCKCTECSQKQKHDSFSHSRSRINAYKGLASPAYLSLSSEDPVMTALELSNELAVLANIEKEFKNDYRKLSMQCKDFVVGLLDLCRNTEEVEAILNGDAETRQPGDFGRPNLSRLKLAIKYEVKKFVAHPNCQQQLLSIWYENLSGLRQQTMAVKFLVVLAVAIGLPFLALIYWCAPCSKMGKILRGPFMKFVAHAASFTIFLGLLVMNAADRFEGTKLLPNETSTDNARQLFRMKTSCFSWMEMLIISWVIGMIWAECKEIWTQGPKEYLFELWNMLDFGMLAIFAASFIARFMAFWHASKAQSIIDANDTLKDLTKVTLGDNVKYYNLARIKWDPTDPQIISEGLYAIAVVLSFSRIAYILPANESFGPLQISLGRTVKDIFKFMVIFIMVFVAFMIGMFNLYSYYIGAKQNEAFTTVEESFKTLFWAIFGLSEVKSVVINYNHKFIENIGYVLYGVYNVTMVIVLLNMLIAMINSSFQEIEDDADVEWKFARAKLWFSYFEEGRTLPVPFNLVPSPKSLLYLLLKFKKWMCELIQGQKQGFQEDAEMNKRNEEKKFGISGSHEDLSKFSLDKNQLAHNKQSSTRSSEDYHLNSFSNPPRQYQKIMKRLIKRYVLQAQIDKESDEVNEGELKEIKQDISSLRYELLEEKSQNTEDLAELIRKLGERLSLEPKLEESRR
# [11] = target: Short transient receptor potential channel 6 (Mus musculus) (UniProt Q61143); assay: TRPC6 opening by TRPC4 activator hits – cell-based, HEK293, membrane potential dye, duplicate, selectivity assay for TRPC4 activator project, confirmation (AID 434950;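 active = membrane potential signal rise above negative control mean plus 3 SD in both duplicates, also active in the earlier TRPC4 screen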;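 for activation: 0% = buffer only wells and 100% = acetylcholine maximal-effect wells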); details: HEK293 TRPC6, membrane potential fluorescence, at 10 µM; activation: active compounds read high; outcome: activation
# [12] = target: Short transient receptor potential channel 6 (Mus musculus) (UniProt Q61143); assay: positive modulators of mouse TRPC6 channel – HEK293 cells, membrane potential dye, duplicate, selectivity assay for TRPC4 potentiator project, confirmation (AID 434952;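 active = compound raising the membrane signal above positive-control mean plus 3 SD in both repeats, and a primary screen hit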); details: HEK293 TRPC6, membrane potential dye fluorescence, at 10 µM, maximal acetylcholine added after compound; active compounds read high
# [13] = target: Short transient receptor potential channel 4 (Mus musculus) (UniProt Q9QUQ5); assay: calcium flux activators in TRPC4/5HT1a cells, counter-screen for TRPC4 activator project, cell-based, second counter screen, HEK293 TRPC4/5HT1a, Fluo-4 (AID 434977;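 active = calcium signal rise above buffer-control mean plus 5 SD in both duplicates, and also a hit in the primary screen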;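 for activation: plate controls were assay buffer for no effect and maximal serotonin response for full effect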); details: Fluo-4 calcium flux, at 10 µM; active compounds read high
# [14] = serotonin-gated TRPC4 signal block – cell-based, second counter screen, HEK293 TRPC4/5HT1a, Fluo-4, counter-screen for TRPC4 inhibitor project, confirmation (AID 434978;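 active = primary screen active whose calcium signal fell more than 3 SD beyond the full-serotonin control mean in both duplicate plates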;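 note: serotonin given first at submaximal then at maximal dose after compound preincubation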); details: Fluo-4 calcium flux, at 10 µM, serotonin added to trigger calcium flux; active compounds read high
# [15] = test system: TRPC4 (mouse), co-expressed with 5HT1a in HEK293; assay: enhancement of serotonin-evoked TRPC4 response – cell-based, second counter screen, HEK293 TRPC4/5HT1a, Fluo-4, counter-screen for TRPC4 potentiator project, confirmation (AID 434979;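 active = signal rise over 3 SD above mean of control wells given weak agonist, in both repeats and first screen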); details: Fluo-4 calcium flux, at 10 µM, serotonin added at its EC20 dose; active compounds read high
# [16] = nonspecific calcium rise without TRPC4 – cell-based, HEK293 mu-opioid receptor line, counter-screen for TRPC4 activator project, confirmation (AID 449723;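 active = hit in primary screen, with calcium signal over 5 SD above buffer well mean in both duplicates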;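 note: counter screen cells carry the mu-opioid receptor alone and lack TRPC4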); details: HEK293 mu-opioid cells, Fluo-4 calcium fluorescence, at 10 µM; active compounds read high
# [17] = nonspecific potentiation of DAMGO calcium response – cell-based, HEK293 mu-opioid receptor line, counter-screen for TRPC4 allosteric potentiator project, confirmation (AID 449724;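 active = calcium signal rise more than 3 SD above the low-dose agonist control mean, in both duplicate plates and the primary screen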); details: HEK293 mu-opioid receptor cells, Fluo-4 calcium flux, at 10 µM, compound added before EC20 DAMGO stimulus; active compounds read high
structure (smiles),measurement,setting,value
COc1cccc(NC(=O)COc2c(F)c(F)c(C(F)(F)F)c(F)c2F)c1,outcome,[1],inactive
same,outcome,[2],inactive
same,outcome,[3],inactive
same,outcome,[4],inactive
same,outcome,[5],inactive
same,outcome,[6],inactive
same,outcome,[7],inactive
same,outcome,[8],inactive
same,outcome,[9],inactive
same,outcome,[10],inactive
same,outcome,[11],inactive
same,outcome,[12],inactive
same,outcome,[13],inactive
same,outcome,[14],inactive
same,outcome,[15],inactive
same,outcome,[16],inactive
same,outcome,[17],inactive
CCN1CCN(c2c(Cl)cccc2NC(=O)c2cc3ccccc3o2)CC1,outcome,[1],inactive
same,outcome,[2],inactive
same,outcome,[3],inactive
same,outcome,[4],inactive
same,outcome,[5],inactive
same,outcome,[6],inactive
same,outcome,[7],inactive
same,outcome,[8],inactive
same,outcome,[9],inactive
same,outcome,[10],inactive
same,outcome,[11],inactive
same,outcome,[12],inactive
same,outcome,[13],inactive
same,outcome,[14],inactive
same,potentiation,[15],7.29% (active)
same,outcome,[16],inactive
same,outcome,[17],inactive
COC(=O)C1=C(CCc2ccccc2)NC(=O)NC1c1ccc(Cl)cc1 (stereo not drawn),outcome,[1],inactive
same,outcome,[2],inactive
same,outcome,[3],inactive
same,potentiation,[4],35% (active)
same,outcome,[5],inactive
same,outcome,[6],inactive
same,outcome,[7],inactive
same,outcome,[8],inactive
same,outcome,[9],inactive
same,outcome,[10],inactive
same,outcome,[11],inactive
same,outcome,[12],inactive
same,outcome,[13],inactive
same,outcome,[14],inactive
same,potentiation,[15],39.7% (active)
same,outcome,[16],inactive
same,outcome,[17],inactive
CC(C)Cn1c(CN2CCN(C)C(CCO)C2)nc2ccccc21 (stereo not drawn),outcome,[1],inactive
same,outcome,[2],inactive
same,outcome,[3],inactive
same,outcome,[4],inactive
same,outcome,[5],inactive
same,outcome,[6],inactive
same,outcome,[7],inactive
same,outcome,[8],inactive
same,outcome,[9],inactive
same,outcome,[10],inactive
same,outcome,[11],inactive
same,outcome,[12],inactive
same,outcome,[13],inactive
same,outcome,[14],inactive
same,outcome,[15],inactive
same,outcome,[16],inactive
same,outcome,[17],inactive
CCOc1cc(N(CC)CC)ccc1/C=C(/C#N)c1nc2ccccc2[nH]1,outcome,[1],inactive
same,outcome,[2],inactive
same,outcome,[3],inactive
same,outcome,[4],inactive
same,outcome,[5],inactive
same,outcome,[6],inactive
same,outcome,[7],inactive
same,outcome,[8],inactive
same,outcome,[9],inactive
same,outcome,[10],inactive
same,activation,[11],86% (active)
same,outcome,[12],inactive
same,activation,[13],16.9% (active)
same,outcome,[14],inactive
same,outcome,[15],inactive
same,activation,[16],31.5% (active)
same,outcome,[17],inactive
O=C(c1ccccc1)C1CCc2occc2C1=O (stereo not drawn),outcome,[1],inactive
same,outcome,[2],inactive
same,outcome,[3],inactive
same,outcome,[4],inactive
same,outcome,[5],inactive
same,outcome,[6],inactive
same,outcome,[7],inactive
same,outcome,[8],inactive
same,outcome,[9],inactive
same,outcome,[10],inactive
same,outcome,[11],inactive
same,outcome,[12],inactive
same,outcome,[13],inactive
same,outcome,[14],inactive
same,outcome,[15],inactive
same,outcome,[16],inactive
same,outcome,[17],inactive
O=C(Nc1nnc2n1CCS2)c1ccc(Br)o1,outcome,[1],inactive
same,outcome,[2],inactive
same,outcome,[3],inactive
same,potentiation,[4],80% (active)
same,outcome,[5],inactive
same,outcome,[6],inactive
same,outcome,[7],inactive
same,outcome,[8],inactive
same,outcome,[9],inactive
same,outcome,[10],inactive
same,outcome,[11],inactive
same,outcome,[12],inactive
same,outcome,[13],inactive
same,outcome,[14],inactive
same,potentiation,[15],56.3% (active)
same,outcome,[16],inactive
same,outcome,[17],inactive
COc1ccc(NS(=O)(=O)c2csc(C(N)=O)c2)cc1OC,outcome,[1],inactive
same,outcome,[2],inactive
same,outcome,[3],inactive
same,outcome,[4],inactive
same,outcome,[5],inactive
same,outcome,[6],inactive
same,outcome,[7],inactive
same,outcome,[8],inactive
same,outcome,[9],inactive
same,outcome,[10],inactive
same,outcome,[11],inactive
same,outcome,[12],inactive
same,outcome,[13],inactive
same,outcome,[14],inactive
same,potentiation,[15],12.9% (active)
same,outcome,[16],inactive
same,outcome,[17],inactive
O=C(NCCCN1CCCC1=O)c1ccc(CNS(=O)(=O)c2ccc(F)cc2)cc1,outcome,[1],inactive
same,outcome,[2],inactive
same,outcome,[3],inactive
same,outcome,[4],inactive
same,outcome,[5],inactive
same,outcome,[6],inactive
same,outcome,[7],inactive
same,outcome,[8],inactive
same,outcome,[9],inactive
same,outcome,[10],inactive
same,outcome,[11],inactive
same,outcome,[12],inactive
same,outcome,[13],inactive
same,outcome,[14],inactive
same,potentiation,[15],14.7% (active)
same,outcome,[16],inactive
same,outcome,[17],inactive
O=C1CC2(CCN(S(=O)(=O)c3ccccc3F)CC2)Oc2ccccc21,outcome,[1],inactive
same,outcome,[2],inactive
same,outcome,[3],inactive
same,potentiation,[4],21% (active)
same,outcome,[5],inactive
same,outcome,[6],inactive
same,outcome,[7],inactive
same,outcome,[8],inactive
same,outcome,[9],inactive
same,outcome,[10],inactive
same,outcome,[11],inactive
same,outcome,[12],inactive
same,outcome,[13],inactive
same,outcome,[14],inactive
same,potentiation,[15],34.2% (active)
same,outcome,[16],inactive
same,outcome,[17],inactive
COC(=O)C(CC(=O)Nc1cc(C)ccc1C)Nc1ccccc1OC (stereo not drawn),outcome,[1],inactive
same,outcome,[2],inactive
same,outcome,[3],inactive
same,outcome,[4],inactive
same,outcome,[5],inactive
same,outcome,[6],inactive
same,outcome,[7],inactive
same,outcome,[8],inactive
same,outcome,[9],inactive
same,outcome,[10],inactive
same,activation,[11],40.5% (active)
same,outcome,[12],inactive
same,outcome,[13],inactive
same,outcome,[14],inactive
same,outcome,[15],inactive
same,outcome,[16],inactive
same,outcome,[17],inactive
C=CCNC(=S)N1CCN(CCN=Cc2c(C)[nH]n(-c3ccc([N+](=O)[O-])cc3)c2=O)CC1,outcome,[1],inactive
same,outcome,[2],inactive
same,outcome,[3],inactive
same,outcome,[4],inactive
same,outcome,[5],inactive
same,outcome,[6],inactive
same,outcome,[7],inactive
same,outcome,[8],inactive
same,outcome,[9],inactive
same,outcome,[10],inactive
same,outcome,[11],inactive
same,outcome,[12],inactive
same,outcome,[13],inactive
same,outcome,[14],inactive
same,outcome,[15],inactive
same,outcome,[16],inactive
same,outcome,[17],inactive
O=C(NC1CCN(Cc2ccccc2)CC1)c1cccc(S(=O)(=O)Nc2cc(C(F)(F)F)ccc2Cl)c1,outcome,[1],inactive
same,outcome,[2],inactive
same,potentiation,[3],13% (active)
same,outcome,[4],inactive
same,outcome,[5],inactive
same,outcome,[6],inactive
same,outcome,[7],inactive
same,outcome,[8],inactive
same,outcome,[9],inactive
same,outcome,[10],inactive
same,outcome,[11],inactive
same,outcome,[12],inactive
same,outcome,[13],inactive
same,outcome,[14],inactive
same,potentiation,[15],22.2% (active)
same,outcome,[16],inactive
same,outcome,[17],inactive
Cc1c(CCOC(=O)c2ccccc2)sc[n+]1CC(=O)c1ccc(Br)cc1,outcome,[1],inactive
same,outcome,[2],inactive
same,outcome,[3],inactive
same,outcome,[4],inactive
same,outcome,[5],inactive
same,outcome,[6],inactive
same,outcome,[7],inactive
same,outcome,[8],inactive
same,outcome,[9],inactive
same,outcome,[10],inactive
same,outcome,[11],inactive
same,outcome,[12],inactive
same,outcome,[13],inactive
same,outcome,[14],inactive
same,outcome,[15],inactive
same,outcome,[16],inactive
same,outcome,[17],inactive
